What all share (experiment): NCI-60 one-dose screen, 48 h (100 = growth as untreated, 0 = no growth, -100 = all killed)
What all share (conditions): 10 µM unless noted

Experiment [1] has as its system NCI-H23 lung.
Experiment [2] relates to NCI-H226 lung.
The subject of experiment [3] is NCI-H322M lung.
The subject of experiment [4] is HOP-62 NSCLC.
Experiment [5] deals with NCI-H460 lung.
Experiment [6] deals with HOP-92 NSCLC.
In experiment [7] the test system is NCI-H522 lung.
Experiment [8] concerns A549/ATCC NSCLC.
Experiment [9] has as its system 786-0 renal.
Experiment [10] deals with COLO 205 colon.

This is part of a sample that, as a whole, favours compounds with a hit. Of some 83,000 tested, about 20% had one in any assay.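 Cells were grown in 96-well plates and exposed to the test compound at a single concentration for 48 hours; results are reported as percent growth, with values below 10 considered active.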 A number with no mark means an inactive call. Activity calls are given as the source filed them.

`CC1(C)CC[C@]2(C(=O)O)CC[C@]3(C)[C@H](CC[C@@H]4[C@@]5(C)CCC(=O)C(C)(C)[C@@H]5CC[C@]43C)[C@H]2[C@H]1OC(=O)C(F)(F)F`: the growth in experiment [1] is -62.4% [100 µM] (active); in experiment [2] it was -51.2% [100 µM] (active); in [3] it was -65.6% [100 µM] (active); in experiment [4] it was -79.6% [100 µM] (active); in experiment [5], -66.1% [100 µM] (active); in [6], -79.6% [100 µM] (active). The growth in experiment [7] was -71.2% [100 µM] (active); in experiment [8] it was -52.7% [100 µM] (active); in experiment [9] it was -72.7% [100 µM] (active); in [10] it was -72% [100 µM] (active).

In the case of `COc1ccc(C=C2c3ccccc3-c3ccccc32)cc1`, the growth in [1] was 67.6%; in experiment [2], 68.6%; in [3], 72.2%; in experiment [4], 55.2%; in [5], 30.6%; in experiment [6], 67.3%. For the same compound, the growth in [7] is 13.7%; in experiment [8] it was 52.2%; in [9], 58.5%; in [10], 29.6%.

In the case of `COc1ccc(C(=O)CCC(=O)O)cc1`, the growth in experiment [1] is 89.4%; in [2], 93.3%; in [3], 97.3%; in [4], 104%; in experiment [5] it was 101%; in experiment [6] it was 105%. In addition, the growth in experiment [7] was 102%; in [8], 93.2%; in [9], 103%; in experiment [10], 101%.

For the compound `Clc1ccccc1/C=N\Nc1ccccn1`, the growth was 84.9% in [1]; 80.8% in experiment [2]; 111% in experiment [3]; 83.8% in [4]; 99.2% in experiment [5]; 83.9% in experiment [6]. Also, the growth was 91.7% in experiment [7], 93.6% in experiment [8], 113% in experiment [9] and 95.7% in experiment [10].

For the compound `NNC(=O)c1ccc(C(=O)NN)cc1`, the growth was 101% in experiment [1]; 97.6% in [2]; 102% in experiment [3]; 115% in experiment [4]; 104% in experiment [5]; 104% in [6]. Moreover, the growth is 101% in experiment [7], 100% in [8], 114% in [9] and 138% in experiment [10].

In the case of `C#CCNC(=O)CC[C@]1(C)[C@H]2CC[C@@H]3[C@@H]([C@@](C)(O)CCC=C(C)C)CC[C@@]3(C)[C@]2(C)CC[C@H]1C(=C)C`, the growth in [1] was 16.3% [100 µM]; in [2], 51.5% [100 µM]; in experiment [3] it was 75.7% [100 µM]; in experiment [4] it was 51.5% [100 µM]; in experiment [5], 33.7% [100 µM]; in experiment [6] it was -25.5% [100 µM] (active). Besides, the growth in [8] was 37.7% [100 µM]; in experiment [9] it was -67.9% [100 µM] (active); in [10], 42.7% [100 µM].

Take `N#C/C(C(=O)c1ccccc1)=C1/C(=O)Nc2ccc(Br)cc21`: the growth is 94.4% in experiment [1]; 96.6% in experiment [2]; 101% in experiment [3]; 84.1% in experiment [4]; 105% in [5]; 109% in experiment [6]. Further, the growth in [8] was 104%; in [9] it was 101%; in experiment [10], 113%.

In the case of `COC(=O)[C@]12CCC(C)(C)C[C@H]1C1=CC[C@@H]3[C@@]4(C)C/C(=C/c5cccnc5)C(=O)C(C)(C)[C@@H]4CC[C@@]3(C)[C@]1(C)CC2`, the growth in [1] was -40.6% [100 µM] (active); in [2], -51.7% [100 µM] (active); in experiment [3], -13.4% [100 µM] (active); in experiment [4] it was -19.3% [100 µM] (active); in experiment [5] it was -39.3% [100 µM] (active); in experiment [6], -61.5% [100 µM] (active). The growth in [8] was 0.0781% [100 µM] (active); in experiment [9], -29.1% [100 µM] (active); in experiment [10], -46.2% [100 µM] (active).

For the compound `O=C(N[C@@H]1CCCc2ccccc21)[C@H](CCC(=O)N1CCN(C2CCCCC2)CC1)N1C(=O)[C@@H](N2C(=O)OC[C@@H]2c2ccccc2)[C@H]1/C=C/c1ccccc1`, the growth in experiment [1] is 57.7%; in experiment [2] it was 64.4%; in experiment [3], 34.6%; in experiment [4] it was 61.3%; in experiment [5], 29.4%; in experiment [6] it was 2.75% (active). Also, the growth is 28% in experiment [8], 42.1% in experiment [9] and 34.4% in experiment [10].

`COC(=O)[C@@H](NC(=O)NC(=O)NC(=O)CI)C(C)C`: the growth was 93.8% in [1]; 85.1% in experiment [2]; 103% in [3]; 86.3% in [4]; 89.3% in experiment [5]; -17.7% (active) in experiment [6]. For the same compound, the growth in experiment [8] is 94.6%; in experiment [9], -25.1% (active); in experiment [10], 38.6%.

With `Oc1ccc(N=Nc2nccs2)c(O)c1`, the growth in experiment [1] is 81.2%; in experiment [2], 89.6%; in experiment [3], 74.4%; in experiment [4], 79%; in experiment [5], 31.2%; in experiment [6], 61.7%. In addition, the growth in experiment [7] is 41.5%; in experiment [8], 52.2%; in experiment [9] it was 36.8%; in experiment [10], 24.8%.

As for `O=C(NCCO)c1cccnc1`, the growth in experiment [1] is 102%; in [2], 92.7%; in experiment [3], 95.9%; in experiment [4] it was 91.9%; in experiment [5], 98.9%; in [6] it was 82.7%. Further, the growth in experiment [8] is 88.5%; in experiment [9] it was 97%; in [10] it was 105%.
